Screening data deposited in PubChem BioAssay by Sanford-Burnham Center for Chemical Genomics.
The list is not random: actives were taken first. Their share in the collection is about 3%.
PPC-1+TRAIL kill – kills PPC-1 cancer cells in the presence of TRAIL. PPC-1 cells + TRAIL, ATPLite viability luminescence. cell killing (% activity), % at 4 µM or 5 µM. hit rate 0.41% among 220,000;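 active = cell killing above 50% in the first pass at 4 µM, then a duplicate retest at 5 µM averaging 50% or more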
SENP8 block-1 – inhibitors of human SENP8 protease; Q96LD8; recombinant SENP8, Nedd8 substrate fluorescence; inhibition, % at 20 µM; hit rate 0.64% among 360,000; AID 602440; in the data active = inhibition mostly above about 40%, no sharp cut-off; inactive = mostly below about 27%
Target sequence (Q96LD8 whole entry, looked up): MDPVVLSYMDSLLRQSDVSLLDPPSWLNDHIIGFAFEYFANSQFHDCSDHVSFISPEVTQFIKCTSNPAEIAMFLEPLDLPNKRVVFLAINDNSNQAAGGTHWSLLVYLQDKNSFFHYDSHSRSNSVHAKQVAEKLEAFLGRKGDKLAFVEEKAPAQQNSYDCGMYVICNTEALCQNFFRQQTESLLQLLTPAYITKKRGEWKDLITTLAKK
C8 TRAIL sens – caspase-8 TRAIL sensitization; NB7+C8 cells + TRAIL, ATPlite viability luminescence; inhibition (viability loss, TRAIL sensitization), % at 10 µM; hit rate 1% among 360,000; AID 624354;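 active = compounds causing at least 50% loss of cell viability in the single-dose screen, relative to plate controls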
SENP7 inh – blocks the human protease SENP7; Q9BQF6; recombinant SENP7, Z-RLRGG-aminoluciferin luminescence, 40 min; inhibition, % at 5 µM; hit rate 1.5% among 330,000;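 active = inhibition above about 50% at the single test dose, limit read from the data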
Target sequence (Q9BQF6 706-1050 limits assumed): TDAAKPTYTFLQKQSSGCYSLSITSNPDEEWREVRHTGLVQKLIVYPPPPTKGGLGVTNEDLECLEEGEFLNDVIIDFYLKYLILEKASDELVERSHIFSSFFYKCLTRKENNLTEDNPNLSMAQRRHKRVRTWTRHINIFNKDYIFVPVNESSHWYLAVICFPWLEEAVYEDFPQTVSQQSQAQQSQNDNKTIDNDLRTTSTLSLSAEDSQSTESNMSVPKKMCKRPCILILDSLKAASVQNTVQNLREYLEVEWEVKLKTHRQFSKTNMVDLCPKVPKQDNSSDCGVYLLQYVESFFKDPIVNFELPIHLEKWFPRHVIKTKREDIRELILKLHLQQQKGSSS
SENP8 block-2 – SENP8 protease inhibition | purified SENP8, Z-RLRGG-aminoluciferin cleavage, luminescence | inhibition, % at 10 µM | hit rate 1.2% among 330,000; in the data active = inhibition above about 50%
SENP6 inh – SENP6 protease inhibition. Q9GZR1. AID 2599. hit rate 1.8% among 330,000. inhibition, % at 10 µM. Recombinant SENP6 catalytic domain, aminoluciferin luminescence;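 active = inhibition above about 50% at the single tested dose, limit read from the data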
Hits are given with their value; n = inactive; x = not tested or not shown.

SMILES	PPC-1+TRAIL kill	SENP8 block-1	C8 TRAIL sens	SENP7 inh	SENP8 block-2	SENP6 inh
COc1ccc(NC(=O)CN(C)C(=O)c2cccc(S(=O)(=O)Nc3ccc(F)cc3)c2)cc1	x	n	n	n	n	n
Cc1ccc(-n2ncc(C(=O)NCC3CCN(C4CCCC4)C3)c2C2CCN(C(=O)OC(C)(C)C)CC2)cc1 (stereo unspecified)	x	n	n	n	n	n
COc1ccc(N2CCN(S(=O)(=O)CC34CCC(CC3=O)C4(C)C)CC2)cc1 (stereo unspecified)	x	n	n	n	n	n
CC1(C)N=C(N)N=C(N)N1c1ccc(Oc2ccc(Cl)cc2)c(Cl)c1	x	n	58	n	n	n
Cc1cc(C(=O)NC(C)C2CC2)c(Cl)cc1Cl (stereo unspecified)	x	n	n	n	n	n
O=C(Nc1ccc2oc(-c3ccccc3F)nc2c1)c1ncn[nH]1	n	n	n	81	51	82
O=C(N/N=C1/C(=O)c2cccc3cccc1c23)c1ccc(Cl)cc1	n	48	n	n	n	n
O=C(OCc1cn([C@H]2CN(Cc3cccs3)[C@@H](c3ccc(Cl)cc3)C[C@@H]2O)nn1)c1ccccc1	x	n	n	x	x	x
CC(C)N(CC(=O)Nc1ccc(Cl)cc1C(F)(F)F)C(=O)CCl	n	n	95.3	n	n	n
NC(CCc1ccccc1)c1csc(NC(=O)Nc2ccccc2Oc2ccccc2)n1 (stereo unspecified)	x	n	87.4	x	x	x
CC(=O)N(C1=C(O)c2ccccc2C(=O)C1=O)C1CCCCC1	x	n	n	n	n	n
CC(C)(C)c1csc(NC(=O)Nc2ccccc2)n1	n	n	54	n	n	n
Cc1cnc(=O)[nH]c1SCc1ccccc1F	x	n	n	n	n	n
C/C(=N\NC(=O)c1cccc(O)c1)c1cccc(NC(=O)c2ccc(F)cc2)c1	x	n	57	n	n	n
CS(=O)(=O)Nc1cccc(NC(=O)C2Cc3c(-c4ccccc4)ccnc3O2)c1 (stereo unspecified)	x	n	57	x	x	x
CCN(C(=S)Nc1cc(S(=O)(=O)N2CCOCC2)ccc1Cl)c1cccc2ccccc12	n	n	n	n	58	77
COc1ccc(C=C2CCc3ccccc3C2=O)cc1	x	n	87	x	x	x
O=C1c2ccccc2C(c2nnnn2Cc2ccccc2)N1Cc1cccs1 (stereo unspecified)	x	n	n	x	x	x
Cc1ccc(C(=O)Nc2nnc(-c3ccco3)o2)cc1	n	n	n	n	n	n
O=C(COC(=O)c1ccc(O)cc1)c1ccc2c(c1)OCCO2	x	n	n	57	70	87
CC(=O)Nc1ccc(NC(=O)/C=C/c2ccc3c(c2)OCO3)cc1	n	n	n	n	n	n
Nc1nc(CCl)nc(Nc2cccc3ccccc23)n1	n	n	95	n	n	n
CCNC1=C(Cl)C(=O)c2ccccc2C1=O	n	93.5	n	n	n	n
O=C1NC(=Nc2ccccc2)S/C1=C\c1cccs1	n	n	n	n	59.2	69.4
Cc1ccc(N2C(=O)[C@@H]3[C@H](C2=O)C2c4ccccc4C=CN2[C@@H]3C(=O)c2ccco2)c(C)c1 (stereo partly specified)	n	n	n	51	n	n
SMILES	PPC-1+TRAIL kill	SENP8 block-1	C8 TRAIL sens	SENP7 inh	SENP8 block-2	SENP6 inh
COc1ccc(/C=C(\C#N)c2nc3ccccc3[nH]2)cc1O	x	n	51.8	n	n	56.5
Nc1cc(C(=O)O)c(N)c2c1C(=O)c1ccccc1C2=O	n	51.2	n	n	n	58.7
CCn1cc(S(=O)(=O)NCCc2ccc(F)cc2)cn1	x	n	n	n	n	n
C=C(C)c1cc2c(ccc3ccc(=O)oc32)o1	x	n	86.7	n	n	n
CC1C(O)=C(c2ccccc2)P(=O)(Cc2ccccc2)C1C (stereo unspecified)	x	n	n	x	x	x
CC(NC(=O)CCl)c1ccc(Cl)c(Cl)c1 (stereo unspecified)	n	n	61	n	n	n
Cc1cc(N/N=C/c2ccc(O)cc2O)nc(-c2ccccc2O)n1	n	n	77	x	x	x
Nc1n[nH]c(N)c1N=Nc1ccc(Cl)cc1	n	54	n	n	n	n
COc1cc(NS(=O)(=O)c2ccc(C)cc2)c2c(c1N)C(=O)c1ccccc1C2=O	x	41.4	n	x	x	x
COc1ccc(NC(=O)C[C@H]2C(=O)N(c3ccccc3)C[C@@H]2CSC)cc1	x	n	n	x	x	x
Cc1ccc(Cn2nc(C)c(C(=O)NCC(c3ccc(F)cc3)N3CCOCC3)c2Cl)cc1 (stereo unspecified)	x	n	n	n	n	n
O=C1c2ccccc2-c2onc3ccc(NCc4ccco4)c1c23	n	99.8	n	n	n	63.9
O=C(Nc1cccc([N+](=O)[O-])c1)c1ccc(CSc2ccccc2)cc1	n	n	n	n	n	n
COC(=O)c1ccc(-c2ccc(C(c3c(C)[nH][nH]c3=O)c3c(C)[nH][nH]c3=O)o2)cc1	x	n	n	n	n	n
Cc1ccc(N2C(=O)C3C4C=CC(C4)C3C2=O)cc1C (stereo unspecified)	n	n	n	n	n	n
CCN1CCN(Cc2ccc(NC(=O)c3cc(NC(=O)c4nccnc4N)cc(OC)c3)cc2C(F)(F)F)CC1	n	n	n	n	n	n
NC(=O)c1ccc(NC(=O)Nc2ccc3c(c2)OCO3)cc1	x	n	n	n	n	n
Cc1nnc2ccc(-c3ccc(NS(=O)(=O)c4ccc(Cl)s4)cc3)nn12	x	n	n	n	n	n
CCC(C(=O)OCC(=O)N1CCN(S(=O)(=O)c2ccc(C)cc2C)CC1)c1ccccc1 (stereo unspecified)	x	n	n	n	n	n
CCOc1ccc(/C=N/Nc2cc(C)nc(N3CCOCC3)n2)cc1	n	n	n	n	n	n
Cc1ccc2nc(NC(=O)c3ccc(-c4nc5ccccc5s4)s3)sc2c1	n	n	66.9	n	n	n
CN=c1scc(-c2ccccc2F)n1/N=C(\C)c1cccnc1	n	n	63	n	n	n
Cc1cc(C2=NNC(=NC3CC3)SC2)c(C)n1-c1ccccc1	n	n	79	x	x	x
